High-throughput results (PubChem)
This is a sample that favours compounds with a hit; in the whole collection about 14% have one here.
Pf growth 48h: inhibits P. falciparum growth in the first generation, 48 h; P. falciparum luciferase growth in erythrocytes, 48 h; Potency, µM (top dose mostly 28.7 µM), for the others: top-dose activity change, negative = inhibition, usual class: inhibitors; actives 5.9% (n = 310,000); note: potency is the fitted concentration of half-maximal effect
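Luciferase-expressing P. falciparum in infected erythrocytes (2% hematocrit, 0.1% parasitemia final) in RPMI 1640/0.5% Albumax were exposed to compound for 48 hours at 37 C, 5% CO2; growth read as luminescence.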
Marburg entry inh: Marburg virus entry inhibition; Potency, µM (series often up to 37.8 µM), for inactives: at the highest dose activity change, negative = inhibition, usual class: inhibitors; AID 540276; actives 1.8% (n = 300,000); Marburg virus pseudotyped entry inhibition, cell reporter; calls by dose curve; tested in HEK293 cells; note: potency is the fitted concentration of half-maximal effect
HCV inhibitor: HCV inhibition. actives 3.4% (n = 340,000). Potency, µM (doses to about 41.8 µM), without a hit: top-dose activity change, negative = inhibition, usual class: inhibitors. Huh7.5.1 HCVcc-Cre infection, luciferase reporter, 44 h; note: potency is the fitted concentration of half-maximal effect
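Whole-lifecycle infectious HCVcc-Cre system; cells 1,000/well, compound then virus (~0.5 moi) added 4 h after plating, 44 h culture. Luciferase read 15 sec following 15 min substrate incubation, room temp.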
Pf growth 96h: inhibits malaria parasite growth, 96 h | Potency, µM (top dose mostly 28.7 µM), inactives show top-dose activity change, negative = inhibition, most hits filed as inhibitors | P. falciparum luciferase reporter growth, 96 h | actives 6.9% (n = 320,000) | AID 504834; note: potency is the fitted concentration of half-maximal effect
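Two parasite generations (96 h, 37 C, 5% CO2) of compound exposure in infected erythrocytes (0.05% parasitemia, 2% hematocrit). Luciferase-reporter P. falciparum; decreased luminescence indicates inhibited growth, aimed at apicoplast-acting delayed death.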
HCMV inh: inhibitors of human cytomegalovirus. activity change, negative = inhibition, % at 57.5 µM. actives 4.5% (n = 410,000). HFF cells, HCMV-luciferase reporter, 72 h; stronger effect = lower value; in the data active = activity change below about -60%; inconclusive = no clear call, values can overlap the other calls; inactive = above about -39%
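After 16 h attachment at 37C, HFF cells received test compound and HCMV-luciferase (1 PFU/cell); reporter luminescence read 72 h later, data normalized against buffer-only and known inhibitor Salinomycin.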
LASV entry inh: inhibitors of Lassa virus binding or cell entry. Lassa virus pseudotype entry inhibition, cell reporter. Potency, µM (series often up to 37.9 µM), for the others: top-dose activity change, negative = inhibition, usual class: inhibitors. actives 1.2% (n = 300,000). AID 540256; calls by dose curve; tested in HEK293 cells; note: potency is the fitted concentration of half-maximal effect; nearly all actives have a fitted effect of over 50% in size
An asterisk follows results filed as active; ? = inconclusive; . = not tested or not shown; [ ] = dose if it differs, or a comment. Unless noted, calls come from the whole dose curve; as a rule, active = well fitted inhibition curve with a large enough effect; inconclusive = small, poorly fitted or top-dose-only effect, or another doubt; inactive = no such curve, though single readings can be large or run the other way. % is set by controls: 0 for no effect and ±100 for the full control effect.

SMILES	Pf growth 48h	Marburg entry inh	HCV inhibitor	Pf growth 96h	HCMV inh	LASV entry inh
COc1ccccc1CCNC(=O)c1cc(-c2ccncc2)nc2ccc(Br)cc12	?	?	0.89µM*	-10%	-66*	?
C(C#CCN1CCOCC1)#CCN1CCOCC1	.	3%[46.1 µM]	16%	.	-30	14%[46.1 µM]
c1ccc(-c2nc(NCC3CCCO3)c3oc4ccccc4c3n2)cc1 (stereo not drawn)	.	-7%	?	15µM*	-2	5%
C[C@@H](C(=O)NCC1CC1)[C@@H]1C[C@@]1(C)[C@@H](NC(=O)OCc1ccccc1)c1ccccc1	4.1µM*	-18%	0.56µM*	4.1µM*	-9	?
Cc1ccc2nc(N(CCCN(C)C)C(=O)c3ccco3)sc2c1	37%	.	10µM*	-9%	-28	11%[46.1 µM]
CCN(CC)CC#CCC(O)(c1ccccc1)c1ccc(Br)cc1 (stereo not drawn)	?	23µM*	10µM*	-4%	-62*	?
COc1ccc(N(CC(=O)NCc2ccccc2C)S(=O)(=O)c2ccccc2[N+](=O)[O-])c(OC)c1	?	?	?	10µM*	?	?
O=C(Nc1ccccc1C(=O)NCc1cccnc1)c1ccco1	.	12%[46.1 µM]	?	-7%	30	-17%
CC(=O)c1ccc(N2CCN(C(=O)Nc3cn(CC(C)C)c(=O)c4ccccc34)CC2)cc1	.	.	.	.	0	28%[46.1 µM]
O=C(c1cc([N+](=O)[O-])ccc1N1CCCCC1)N1CCCC1	31%	20%	14%	7.4µM*	?	1%
CCOC(=O)[C@]12Cc3cc(Cl)ccc3[C@H]1N(C)C(=O)c1ccccc12	.	.	.	.	68	.
O=C(Nc1ccccc1C(=O)N1CCCCC1)c1cccc(S(=O)(=O)N2CCOCC2)c1	-15%	2%	23%	35%	-6	1%
Cc1ccc(C(=O)N/N=C/c2ccc(-c3ccccc3[N+](=O)[O-])o2)cn1	-20%	5%	-8%	-12%	-64*	18%
COc1ccc(NC(=O)CNC(=O)c2nn(-c3ccc(OC)cc3OC)c(=O)c3ccccc23)c(OC)c1	?	?	-3%	3.3µM*	-17	-2%[46.1 µM]
CCCCCc1c(C)nc(NCc2ccccc2)[nH]c1=O	2.1µM*	-5%	.	.	-14	-40%[14.3 µM]
C#CCOCCOCCOCCNc1nc(N2CCN(C(=O)[C@H]([C@@H](C)CC)n3cc([C@@H](N)Cc4ccc(O)cc4)nn3)CC2)nc(N2CCN(C(=O)[C@H](Cc3ccc(O)cc3)n3cc([C@@H](N)C(C)CC)nn3)CC2)n1 (stereo partly drawn)	?	.	9%	?	-21	.
CCc1ccc(NC(=O)Cn2c(=O)c(-c3ccccc3NC(C)=O)nc3ccccc32)cc1	.	-1%[46.1 µM]	.	.	-37	8%[46.1 µM]
COc1ccc(-c2nnc(SC(C)C(=O)O)o2)cc1 (stereo not drawn)	.	6%[46.1 µM]	.	.	10	-29%[46.1 µM]
CCN(CC)S(=O)(=O)c1ccc(OC)c(NC(=O)CSc2cc(C)ccc2C)c1	?	?	?	?	-6	0.21µM*
COC1=CC(=O)OC(c2cccc([N+](=O)[O-])c2)C1 (stereo not drawn)	.	.	.	.	-14	.
CN(CCOc1cccc(C(F)(F)F)c1)Cc1ccccc1	25%	?	5%	?	-12	-8%
COc1ccc(S(=O)(=O)N2CCCCCC2)cc1C(=O)NCc1ccccc1Cl	5.9µM*	-1%	9%	8.3µM*	-27	?
COC1=CC(=O)c2nc(Cl)ccc2C1=O	.	.	.	.	-101*	.
CC(C)NC(=O)c1ccc(CSc2nc3ccncc3n2Cc2cccc(F)c2)cc1	.	?	.	.	7	-11%[46.1 µM]
CC1CC(C)CN(S(=O)(=O)c2cccc(C(=O)N3CCN(c4ccc(F)cc4)CC3)c2)C1 (stereo not drawn)	12µM*	.	?	?	29	.
SMILES	Pf growth 48h	Marburg entry inh	HCV inhibitor	Pf growth 96h	HCMV inh	LASV entry inh
O=C(CN1C(=O)CSc2ccc(S(=O)(=O)N3CCCCC3)cc21)NCc1ccc(F)cc1Cl	.	.	.	.	-17	?
Cc1ccc(NC(=O)CN(C)S(=O)(=O)c2cnc[nH]2)cc1	.	0%[46.1 µM]	.	.	23	16%[46.1 µM]
C[C@H](CO)N1C[C@H](C)[C@@H](CN(C)Cc2ccc3c(c2)OCO3)Oc2cc(Br)ccc2S1(=O)=O	.	.	.	.	-5	.
Cc1ccc(/C=C2\SC(=S)N(CCC(=O)N3CCCCC3)C2=O)cc1	-14%	-4%[46.1 µM]	5%	23%	6	10%
O=C(NCCCc1ccccc1)c1ccccc1	30%	20%	12%	9.3µM*	33	?
CCC[C@@H](CNC)NC[C@H](Cc1ccccc1)NCCCCc1ccccc1	?	.	?	1.7µM*	?	.
Cc1cccc(NCc2ccc(O)c3ncccc23)c1C	-18%	?	?	23%	-96*	?
O=C(CCCc1ccccc1)Nc1cccc(C(=O)O)c1	176%	2.5µM*	9%	?	41	?
Cc1sc2ncnc(N3CCN(C(=O)c4ccco4)CC3)c2c1C	-22%	?	?	-12%	-67*	?
NS(=O)(=O)c1ccc(NC(=O)CN2CCN(c3ccc(F)cc3)CC2)cc1	.	.	.	.	-39	10%[46.1 µM]
O=C(CSCc1c(Cl)cccc1Cl)Nc1nccs1	26%	9%	11%	?	-36	9%
O=C(NNC(=S)NC(=O)c1ccc(Br)cc1)c1cccc([N+](=O)[O-])c1	.	.	-15%	-4%	-105*	.
COc1ccc(S(=O)(=O)Nc2ccc3c(c2)C(=O)N([C@H](C)CO)C[C@H](C)[C@H](CN(C)C(=O)Nc2ccc(F)cc2)OCCCC[C@@H](C)O3)cc1	.	.	.	.	-24	.
Fc1ccccc1/C=N/Nc1nc(-c2ccccn2)nc2ccccc12	2.3µM*	.	.	?	.	.
O=C(CNc1ccccc1N1CCCC1=O)Nc1cc(C(F)(F)F)ccc1-n1cncn1	31%	2%	-1%	30%	-19	4%[46.1 µM]
CCOc1ccc(-c2nnn(CC(=O)c3ccc4c(c3)OCCO4)n2)cc1	-14%	24%	?	?	-29	-8%
COC(=O)CC1Oc2ccc(Cl)cc2-n2cc(-c3ccc(F)cc3)nc21 (stereo not drawn)	.	-14%[46.1 µM]	.	.	-20	16%[46.1 µM]
